A selection: hits, their analogues and other compounds. The true share with any hit is near 2.8%.
PI5P4Ka inh = inhibitors of human PI5P4K alpha; P48426; PI5P4Kalpha enzyme, ADP-Glo luminescence, 60 min; active compounds read low; max response, %; 330,000 compounds, 1.2% hits; AID 652105; active = max response of -50% or lower; inconclusive = between -30% and -50%; inactive = -30% or higher; also: value at the top dose of about 77 µM
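qHTS, 1536-well: enzyme/substrate mix, compound by pin tool, 5 microM ATP final; RT 60 min; ADP-Glo reagents 1 (45 min) then 2 (30 min); luminescence.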
POLB inh = inhibitors of human DNA polymerase beta; P06746; Pol beta primer extension/strand displacement, fluorescence kinetic; Potency, µM (series often up to 114 µM), most hits filed as inhibitors; 340,000 compounds, 1.3% hits
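Homogeneous kinetic assay of primer extension and strand displacement by 10 nM Pol beta, preincubated 15 min at room temperature with compound before 50 nM substrate (final) was added. Read at 0 and 10 min; four-parameter Hill fit.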
Pol iota inh = blocks human DNA polymerase iota activity | 390,000 compounds, 1% hits | Pol iota fluorescent replication assay, 10 min | AID 588590 | Q9UNA4 | Potency, µM (series often up to 115 µM), most hits filed as inhibitors
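Pol iota at 10 nM preincubated 15 min with compounds at room temperature; reaction started with fluorescent substrate, 50 nM final. Fluorescence read kinetically at 0 and 10 min; buffer-only wells as negative control.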
PI4K2A inh = PI4K2A (human) kinase inhibition | AID 1346378 | 420,000 compounds, 0.13% hits | activity change, negative = inhibition, % at 76.9 µM | purified PI4K2A, ADP-Glo luminescence, 1 h; active compounds read low | Q9BTU6; in the data active = activity change below about -50%; inconclusive = mostly about -30% to -49%
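ADP-Glo luminescence measured ADP generated by PI4K2A enzyme (4 ug/mL before mixing) with 1.2 mM PI substrate (pre-mix) and 300 microM ATP (pre-mix). Tris pH7.5 buffer with MgCl2, Triton X-100; 1 h reaction at ambient temperature.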
Pol kappa inh = blocks human DNA polymerase kappa activity; Q9UBT6; purified Pol kappa, fluorescent DNA synthesis assay, 10 min; Potency, µM (doses to about 107 µM), hits mostly inhibitors; 400,000 compounds, 0.53% hits
Target sequence (Q9UBT6 whole entry, looked up): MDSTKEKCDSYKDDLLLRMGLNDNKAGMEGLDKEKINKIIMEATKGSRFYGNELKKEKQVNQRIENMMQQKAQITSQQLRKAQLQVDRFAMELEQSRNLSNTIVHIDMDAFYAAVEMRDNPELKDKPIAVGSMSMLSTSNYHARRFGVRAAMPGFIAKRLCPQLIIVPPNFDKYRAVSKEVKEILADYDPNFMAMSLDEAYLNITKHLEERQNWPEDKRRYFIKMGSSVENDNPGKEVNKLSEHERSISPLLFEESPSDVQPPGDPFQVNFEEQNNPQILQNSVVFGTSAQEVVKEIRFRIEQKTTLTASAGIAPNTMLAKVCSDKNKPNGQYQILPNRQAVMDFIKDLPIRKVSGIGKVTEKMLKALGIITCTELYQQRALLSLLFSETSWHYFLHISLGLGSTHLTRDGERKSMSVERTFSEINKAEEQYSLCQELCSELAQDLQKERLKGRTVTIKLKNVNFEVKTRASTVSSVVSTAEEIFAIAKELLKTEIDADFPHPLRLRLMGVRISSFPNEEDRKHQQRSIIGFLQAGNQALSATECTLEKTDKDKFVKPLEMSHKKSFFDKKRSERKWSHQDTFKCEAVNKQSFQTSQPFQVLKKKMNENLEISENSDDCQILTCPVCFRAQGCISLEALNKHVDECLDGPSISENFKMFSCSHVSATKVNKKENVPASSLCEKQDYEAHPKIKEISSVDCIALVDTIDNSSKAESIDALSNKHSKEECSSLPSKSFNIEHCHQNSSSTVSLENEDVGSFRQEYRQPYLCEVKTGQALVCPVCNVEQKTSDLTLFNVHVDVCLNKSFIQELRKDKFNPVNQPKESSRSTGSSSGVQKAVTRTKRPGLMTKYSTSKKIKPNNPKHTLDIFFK
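First, compounds were pin-transferred onto 10 nM Pol kappa. After 15 min at room temperature, substrate was added to 50 nM final. Fluorescence was then measured kinetically at 0 and 10 min.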
Pol eta inh = DNA polymerase eta (human) inhibition; 390,000 compounds, 1.2% hits; recombinant Pol eta, fluorescent DNA replication assay; Q9Y253; Potency, µM (highest dose often 114 µM), usual class: inhibitors; AID 588591
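Fluorescent replication assay: 50 nM final substrate added after a 15 min room-temperature compound preincubation with 10 nM enzyme. Signal taken at 0 min and again at 10 min.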
Each line names hits and unclear results; the compound was inactive in the other large screens. Unless noted, calls follow the shape of the dose curve; as a rule, active = well fitted inhibition curve with a large enough effect; inconclusive = small, poorly fitted or top-dose-only effect, or another doubt; inactive = no such curve, though single readings can be large or run the other way.

CCc1cc(-c2n[nH]c(C)c2-c2ccccc2Cl)c(O)cc1OC	Pol iota inh 89.1µM
O=C(O)c1ccccc1-c1ccc(/C=c2\sc3nc4cc(Br)cnc4n3c2=O)o1	POLB inh inconclusive, Pol iota inh inconclusive, PI4K2A inh inconclusive, Pol kappa inh 3.55µM, Pol eta inh 1.26µM (no result: PI5P4Ka inh)
NC(=O)c1ccc2c(c1)S(=O)(=O)c1ccccc1C2=O	none
CC1OC(OCC2OC(Oc3cc(O)c4c(c3)OC(c3ccc(O)cc3)CC4=O)C(O)C(O)C2O)C(O)C(O)C1O (stereo not drawn)	none (no result: PI5P4Ka inh, POLB inh, Pol iota inh, PI4K2A inh, Pol eta inh)
O=C(O)C1CSC(c2ccco2)N1 (stereo not drawn)	PI5P4Ka inh -80.4, POLB inh 8.91µM, Pol iota inh inconclusive, Pol kappa inh 17.8µM, Pol eta inh 10µM
Cc1ccc(CNc2ncnc3c2c(-c2ccccc2)cn3-c2cccc(Cl)c2)cc1	Pol iota inh inconclusive (no result: PI5P4Ka inh)
COCCN(Cc1cc2cc(C)ccc2n2nnnc12)C(=S)Nc1cccc(C)c1	none
CCc1nnc(N/N=C/c2c(F)cccc2Cl)n1N	Pol iota inh 10µM
O=C(NC(=S)Nc1ccccc1Cl)c1ccco1	none
O=C(NN=Cc1c[nH]c2ccccc12)NN=Cc1c[nH]c2ccccc12	PI5P4Ka inh -88.6 (no result: POLB inh, Pol iota inh, Pol kappa inh)
CC(=O)c1ccc(N2CCN(C(=O)COc3ccc4c(c3)CCC4)CC2)cc1	PI5P4Ka inh inconclusive, POLB inh 10µM, Pol iota inh 79µM, Pol kappa inh inconclusive, Pol eta inh 56µM
COc1cc2nc(N3CCN(C)CC3)nc(NC(C)C)c2cc1OC	none (no result: PI5P4Ka inh, POLB inh, PI4K2A inh, Pol eta inh)
CCOc1ccc(CCN2C(=S)N([C@@H](CC(C)C)CN3CCCC3CN3C(=S)NC[C@@H]3CC(C)C)C[C@@H]2Cc2ccccc2)cc1 (stereo partly drawn)	none (no result: POLB inh)
COc1cc(OC)c2c(-c3ccccc3)cc(=O)oc2c1C(CC(=O)N1CCN(c2ccccc2)CC1)c1ccc2c(c1)OCO2 (stereo not drawn)	POLB inh 50.1µM (no result: PI5P4Ka inh, Pol iota inh, PI4K2A inh, Pol kappa inh, Pol eta inh)
Fc1ccc(-c2n[nH]c(=S)n2N=Cc2ccc(OCc3ccccc3)cc2)cc1	none (no result: PI5P4Ka inh, POLB inh, Pol iota inh, Pol kappa inh, Pol eta inh)
CC(C)C[C@@H](NC(=O)[C@@H](Cc1ccccc1)NC(=O)c1cnccn1)B(O)O	none (no result: PI5P4Ka inh, POLB inh, Pol iota inh, PI4K2A inh, Pol eta inh)
COc1ccc(-c2cc(C(=O)Oc3ccccc3)c3cc(C)ccc3n2)cc1	none (no result: PI5P4Ka inh)
CCN1CCN(c2cc(C)c3cc(NC(=O)c4cc(Br)ccc4Cl)ccc3n2)CC1	none (no result: PI5P4Ka inh)
N#Cc1cccc(NC(=O)OCCN2C(=O)CCC23CCC(c2ccccc2)CC3)c1 (stereo not drawn)	none (no result: PI5P4Ka inh, POLB inh, Pol iota inh, Pol kappa inh, Pol eta inh)
COC1(OC)C=CC(=O)C=C1NC(=O)c1ccccc1OC(C)=O	Pol iota inh 10µM (no result: PI5P4Ka inh, POLB inh)
[O-][N+]12CCCc3cccc(c31)CCC2	Pol iota inh inconclusive (no result: PI5P4Ka inh, POLB inh, PI4K2A inh, Pol eta inh)
COc1cc(/C=N/NC(=O)COc2ccc(-n3cnnn3)cc2)ccc1OCC(N)=O	POLB inh 15.8µM, Pol iota inh inconclusive, Pol kappa inh inconclusive
N#Cc1ccc(CSc2nnc(Cc3cccs3)n2Cc2ccco2)cc1	PI5P4Ka inh inconclusive, POLB inh 14µM, Pol iota inh 18µM, Pol kappa inh inconclusive, Pol eta inh 22µM

High-throughput results: PubChem BioAssay, National Center for Advancing Translational Sciences (NCATS)
